Holding throughout (test): DAPPL (digital affinity profiling via proximity ligation, sequencing); 10 mM Tris-HCl pH 7.5, 50 mM NaCl, 1 mM DTT, 4% glycerol, room temperature, 30 min; GST-TFs on glutathione beads, 16-mer random dsDNA library, 0.1% formaldehyde crosslink after washing; high values mean tight binding
What all share (settings): protein: recombinant; tags: N-terminal GST; dsDNA, one strand shown

Assay [1] addresses T1, ERF (Homo sapiens, UniProt P50548 1-548).
T1 sequence: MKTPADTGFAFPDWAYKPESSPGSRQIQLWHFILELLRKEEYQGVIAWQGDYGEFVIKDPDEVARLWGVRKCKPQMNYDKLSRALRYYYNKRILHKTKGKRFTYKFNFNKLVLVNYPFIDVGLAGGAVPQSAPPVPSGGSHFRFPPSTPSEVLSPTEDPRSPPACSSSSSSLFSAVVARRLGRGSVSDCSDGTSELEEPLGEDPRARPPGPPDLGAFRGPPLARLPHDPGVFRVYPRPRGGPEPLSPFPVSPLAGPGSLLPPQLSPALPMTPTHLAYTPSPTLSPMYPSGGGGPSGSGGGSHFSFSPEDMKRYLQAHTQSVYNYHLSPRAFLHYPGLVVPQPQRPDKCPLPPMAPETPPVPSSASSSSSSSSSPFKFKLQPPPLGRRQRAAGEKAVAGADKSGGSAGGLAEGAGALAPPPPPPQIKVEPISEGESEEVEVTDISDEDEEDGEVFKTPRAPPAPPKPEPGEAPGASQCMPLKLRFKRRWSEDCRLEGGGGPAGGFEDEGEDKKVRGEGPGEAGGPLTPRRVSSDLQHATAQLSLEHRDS
The method, boiled down: (§1)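 Pools of DNA-barcoded human transcription factors, expressed in yeast as GST fusions on glutathione beads and combined with a tag-only sample, were incubated with 200 nmole of a 16-mer random double-stranded DNA library. Incubation took 30 min at room temperature in Tris/NaCl/DTT/glycerol buffer and was followed by washing, 0.1% formaldehyde crosslinking, proximity ligation (BsaI/T4 ligase, 1 h, 37 °C), PCR amplification and sequencing on an Illumina NextSeq500. Binding signal is the ratio of a hexamer's read frequency for a factor to its frequency for the tag-only sample.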

Assay [2] addresses T2, ETV3L (Homo sapiens, UniProt Q6ZN32 1-361).
T2 sequence: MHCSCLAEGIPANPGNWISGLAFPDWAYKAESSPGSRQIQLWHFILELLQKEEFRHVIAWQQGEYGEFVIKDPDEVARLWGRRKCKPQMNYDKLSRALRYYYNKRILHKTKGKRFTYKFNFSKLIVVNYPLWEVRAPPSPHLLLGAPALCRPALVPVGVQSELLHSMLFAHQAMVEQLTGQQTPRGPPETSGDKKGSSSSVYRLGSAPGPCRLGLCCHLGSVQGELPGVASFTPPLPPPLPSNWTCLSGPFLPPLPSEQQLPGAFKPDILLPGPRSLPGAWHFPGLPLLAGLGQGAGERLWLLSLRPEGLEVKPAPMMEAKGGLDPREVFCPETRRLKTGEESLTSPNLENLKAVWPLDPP
The method, boiled down: as §1

Assay [3] has as its target T3, ETS2 (Homo sapiens, UniProt P15036 1-469).
T3 sequence: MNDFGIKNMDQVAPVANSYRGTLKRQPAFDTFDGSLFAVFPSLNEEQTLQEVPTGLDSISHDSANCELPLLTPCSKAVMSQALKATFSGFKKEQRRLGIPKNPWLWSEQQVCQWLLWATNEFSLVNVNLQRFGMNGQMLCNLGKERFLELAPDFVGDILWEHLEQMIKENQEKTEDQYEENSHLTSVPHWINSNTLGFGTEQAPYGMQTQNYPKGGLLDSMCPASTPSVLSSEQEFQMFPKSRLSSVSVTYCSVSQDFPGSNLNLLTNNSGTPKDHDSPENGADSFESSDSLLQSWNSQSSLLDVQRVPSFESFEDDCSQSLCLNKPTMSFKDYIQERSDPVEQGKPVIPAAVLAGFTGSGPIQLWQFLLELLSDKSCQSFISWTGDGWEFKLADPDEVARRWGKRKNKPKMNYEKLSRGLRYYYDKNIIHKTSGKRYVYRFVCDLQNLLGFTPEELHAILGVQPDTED
The method, boiled down: as §1

The target in assay [4] is T4, SPDEF (Homo sapiens, UniProt O95238 1-335).
T4 sequence: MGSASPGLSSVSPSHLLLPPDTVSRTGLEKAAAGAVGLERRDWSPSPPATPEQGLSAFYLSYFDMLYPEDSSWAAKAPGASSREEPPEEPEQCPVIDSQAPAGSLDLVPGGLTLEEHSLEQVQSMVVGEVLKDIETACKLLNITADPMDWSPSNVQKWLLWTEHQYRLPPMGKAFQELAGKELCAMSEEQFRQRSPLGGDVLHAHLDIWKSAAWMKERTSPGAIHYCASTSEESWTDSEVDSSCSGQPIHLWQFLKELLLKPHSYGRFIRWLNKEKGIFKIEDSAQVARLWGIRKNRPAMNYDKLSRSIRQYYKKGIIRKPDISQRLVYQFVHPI
The method, boiled down:
as §1

The target of assay [5] is T5, ELF5 (Homo sapiens, UniProt Q9UKW6-2 1-255).
T5 sequence: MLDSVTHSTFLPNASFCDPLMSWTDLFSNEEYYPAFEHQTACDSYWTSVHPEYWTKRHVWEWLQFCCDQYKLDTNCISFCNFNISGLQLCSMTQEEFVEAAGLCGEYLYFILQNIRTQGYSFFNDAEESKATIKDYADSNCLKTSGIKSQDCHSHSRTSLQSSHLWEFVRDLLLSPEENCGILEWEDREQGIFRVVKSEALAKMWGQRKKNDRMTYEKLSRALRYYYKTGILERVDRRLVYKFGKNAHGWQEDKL
The method, boiled down: as §1

For assay [6], the target named is T6, ETV3 (Homo sapiens, UniProt P41162-2 1-143).
T6 sequence: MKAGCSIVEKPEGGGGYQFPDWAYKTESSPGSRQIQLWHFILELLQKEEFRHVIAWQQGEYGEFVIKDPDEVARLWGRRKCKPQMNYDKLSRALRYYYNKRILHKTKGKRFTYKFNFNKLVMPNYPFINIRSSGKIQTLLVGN
The method, boiled down: as §1

The target of assay [7] is ETV6 (Homo sapiens, UniProt P41212 1-452). The method in brief:
as §1

The target in assay [8] is T7, ETV7 (Homo sapiens, UniProt Q9Y603 1-341).
T7 sequence: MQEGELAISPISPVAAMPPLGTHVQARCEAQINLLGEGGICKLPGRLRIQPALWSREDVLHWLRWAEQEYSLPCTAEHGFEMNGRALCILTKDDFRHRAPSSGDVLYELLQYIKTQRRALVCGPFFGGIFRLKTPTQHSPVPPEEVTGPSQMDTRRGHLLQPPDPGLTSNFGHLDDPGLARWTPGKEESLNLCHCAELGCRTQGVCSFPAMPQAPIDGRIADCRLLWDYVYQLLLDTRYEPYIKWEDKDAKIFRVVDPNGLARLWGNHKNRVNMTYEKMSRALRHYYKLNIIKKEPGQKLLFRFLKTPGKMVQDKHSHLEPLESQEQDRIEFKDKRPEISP
The method in brief: as §1

Chain of ETV6 (P41212 whole entry): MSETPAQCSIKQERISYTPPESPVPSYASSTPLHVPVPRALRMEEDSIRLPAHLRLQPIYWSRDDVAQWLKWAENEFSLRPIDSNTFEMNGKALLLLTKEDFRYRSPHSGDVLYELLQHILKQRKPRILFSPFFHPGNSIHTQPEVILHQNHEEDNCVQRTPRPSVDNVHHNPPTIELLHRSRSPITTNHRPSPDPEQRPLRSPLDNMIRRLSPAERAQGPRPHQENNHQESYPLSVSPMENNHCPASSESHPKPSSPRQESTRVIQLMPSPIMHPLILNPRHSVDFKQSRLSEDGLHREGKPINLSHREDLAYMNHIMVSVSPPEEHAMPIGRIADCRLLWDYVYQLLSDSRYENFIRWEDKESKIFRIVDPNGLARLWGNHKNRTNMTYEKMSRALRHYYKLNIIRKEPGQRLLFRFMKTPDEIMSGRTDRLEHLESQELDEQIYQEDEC

CATGCC: the binding signal in assay [1] is 1.12 fold enrichment (6-mer frequency, TF over GST control); in assay [2], 1 fold enrichment (6-mer frequency, TF over GST control); in assay [3] it was 1.05 fold enrichment (6-mer frequency, TF over GST control); in assay [4], 1.09 fold enrichment (6-mer frequency, TF over GST control); in assay [5], 1.05 fold enrichment (6-mer frequency, TF over GST control); in assay [6], 1.22 fold enrichment (6-mer frequency, TF over GST control). In assay [7], the binding signal is 1.15 fold enrichment (6-mer frequency, TF over GST control).

GATACT: the binding signal is 1.22 fold enrichment (6-mer frequency, TF over GST control) in assay [1]; 1.22 fold enrichment (6-mer frequency, TF over GST control) in assay [2]; 1.09 fold enrichment (6-mer frequency, TF over GST control) in assay [3]; 1.17 fold enrichment (6-mer frequency, TF over GST control) in assay [4]; 1.06 fold enrichment (6-mer frequency, TF over GST control) in assay [5]; 1.06 fold enrichment (6-mer frequency, TF over GST control) in assay [6]. Besides, the binding signal in assay [7] was 1.07 fold enrichment (6-mer frequency, TF over GST control).

As for CGAAAA, the binding signal is 1.17 fold enrichment (6-mer frequency, TF over GST control) in assay [1]; 1.09 fold enrichment (6-mer frequency, TF over GST control) in assay [2]; 1.08 fold enrichment (6-mer frequency, TF over GST control) in assay [3]; 1.02 fold enrichment (6-mer frequency, TF over GST control) in assay [4]; 1.17 fold enrichment (6-mer frequency, TF over GST control) in assay [8]; 1.08 fold enrichment (6-mer frequency, TF over GST control) in assay [7].

Consider TGTGGA, for which the binding signal in assay [1] is 1.15 fold enrichment (6-mer frequency, TF over GST control); in assay [2], 1.17 fold enrichment (6-mer frequency, TF over GST control); in assay [3] it was 1.02 fold enrichment (6-mer frequency, TF over GST control); in assay [4], 1.1 fold enrichment (6-mer frequency, TF over GST control); in assay [5], 1.02 fold enrichment (6-mer frequency, TF over GST control); in assay [6], 1.02 fold enrichment (6-mer frequency, TF over GST control). The binding signal in assay [7] is 1.07 fold enrichment (6-mer frequency, TF over GST control).

As for CTCCAG, the binding signal in assay [1] is 1.2 fold enrichment (6-mer frequency, TF over GST control); in assay [2], 1.2 fold enrichment (6-mer frequency, TF over GST control); in assay [3], 1.19 fold enrichment (6-mer frequency, TF over GST control); in assay [4], 1.16 fold enrichment (6-mer frequency, TF over GST control); in assay [5] it was 1.15 fold enrichment (6-mer frequency, TF over GST control); in assay [6], 1.23 fold enrichment (6-mer frequency, TF over GST control).

For the sequence TCACAA, the binding signal in assay [1] is 1.23 fold enrichment (6-mer frequency, TF over GST control); in assay [2] it was 1.14 fold enrichment (6-mer frequency, TF over GST control); in assay [3], 1.23 fold enrichment (6-mer frequency, TF over GST control); in assay [4], 1.19 fold enrichment (6-mer frequency, TF over GST control); in assay [5] it was 1.11 fold enrichment (6-mer frequency, TF over GST control); in assay [6], 1.08 fold enrichment (6-mer frequency, TF over GST control). In addition, the binding signal in assay [7] is 1.03 fold enrichment (6-mer frequency, TF over GST control).

Take GGTCTA: the binding signal in assay [1] is 1.07 fold enrichment (6-mer frequency, TF over GST control); in assay [2], 1.11 fold enrichment (6-mer frequency, TF over GST control); in assay [3], 1.05 fold enrichment (6-mer frequency, TF over GST control); in assay [4], 1.08 fold enrichment (6-mer frequency, TF over GST control); in assay [5], 1.04 fold enrichment (6-mer frequency, TF over GST control); in assay [6], 1.05 fold enrichment (6-mer frequency, TF over GST control). Further, in assay [7], the binding signal is 1.04 fold enrichment (6-mer frequency, TF over GST control).
